Screening data deposited in PubChem by several laboratories.
RAM inhibit: yeast RAM network inhibition; S. cerevisiae dse1pr::URA3 reporter, 5-FOA growth OD615, 2 d; analog-sensitive cbk1-as2 kinase mutant strain; inhibition, % at 50 µM; actives 1.8% (n = 190,000); AID 868;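 active = inhibition above a set limit, 3 SD over mean compound inhibition, cut at about 8.4% in these data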;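 note: 0% = DMSO-only wells with no growth and 100% = 10 µM 1-NA-PP1 full growth; inhibition rescues growth on 5-FOA so higher OD means more RAM inhibition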
S1P4 antagonist: antagonists of human S1P4 receptor; O95977; S1P4-expressing cells, antagonist mode, reporter read-out; inhibition, % at 4.98 µM; actives 0.26% (n = 220,000); in the data active = inhibition above about 29%;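 note: 0% = wells stimulated with agonist and 100% = vehicle wells without agonist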
ROMK primary: human ROMK K+ channel modulation, primary screen; actives 2% (n = 130,000); Tet-inducible ROMK, thallium flux fluorescence; actives lie on both sides; B-score at 10 µM; P48048;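 active = signal ratio slope over the read window, or its plate-corrected B-score, at least 3 SD from the plate mean, either direction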;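 note: B-score of the F/F0 ratio slope over 7 to 12 s after thallium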
S1P3 antag: blocks the human S1P3 receptor; CHO S1P3 NFAT-BLA reporter, FRET fluorescence, antagonist mode; inhibition, % at 4.98 µM; actives 0.27% (n = 170,000); AID 485;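 active = inhibition above the plate cutoff, the mean inhibition of test wells on that plate plus 3 SD, cut at about 28% in these data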;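 note: cells challenged with S1P at its EC80 of 0.8 µM; blue over green emission ratio from cleaved BLA substrate after 4 h stimulation; 0% = S1P-stimulated wells and 100% = unstimulated DMSO-only wells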
S1P4 agonist: human S1P4 receptor agonism | O95977 | S1P4-expressing cell line, agonist reporter assay | activation, % at 4.98 µM | actives 0.35% (n = 220,000) | AID 1509; in the data active = activation above about 11%;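 note: 0% = DMSO vehicle and 100% = reference agonist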
Cl transport mod: modulators of human KCC2 chloride dependent transport; actives 2.2% (n = 190,000); KCC2 cells, thallium flux FluoZin-2 fluorescence; Q9H2X9; B-score of Tl+ flux slope (higher = more flux/activation; lower = inhibition) at 10 µM;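 active = thallium flux slope and its plate-corrected score both differing from the plate sample mean at a set confidence after two filtering rounds, in either direction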;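 note: slope of fluorescence scaled to starting intensity during 10 to 20 s after thallium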
Target sequence (Q9H2X9 whole entry, looked up): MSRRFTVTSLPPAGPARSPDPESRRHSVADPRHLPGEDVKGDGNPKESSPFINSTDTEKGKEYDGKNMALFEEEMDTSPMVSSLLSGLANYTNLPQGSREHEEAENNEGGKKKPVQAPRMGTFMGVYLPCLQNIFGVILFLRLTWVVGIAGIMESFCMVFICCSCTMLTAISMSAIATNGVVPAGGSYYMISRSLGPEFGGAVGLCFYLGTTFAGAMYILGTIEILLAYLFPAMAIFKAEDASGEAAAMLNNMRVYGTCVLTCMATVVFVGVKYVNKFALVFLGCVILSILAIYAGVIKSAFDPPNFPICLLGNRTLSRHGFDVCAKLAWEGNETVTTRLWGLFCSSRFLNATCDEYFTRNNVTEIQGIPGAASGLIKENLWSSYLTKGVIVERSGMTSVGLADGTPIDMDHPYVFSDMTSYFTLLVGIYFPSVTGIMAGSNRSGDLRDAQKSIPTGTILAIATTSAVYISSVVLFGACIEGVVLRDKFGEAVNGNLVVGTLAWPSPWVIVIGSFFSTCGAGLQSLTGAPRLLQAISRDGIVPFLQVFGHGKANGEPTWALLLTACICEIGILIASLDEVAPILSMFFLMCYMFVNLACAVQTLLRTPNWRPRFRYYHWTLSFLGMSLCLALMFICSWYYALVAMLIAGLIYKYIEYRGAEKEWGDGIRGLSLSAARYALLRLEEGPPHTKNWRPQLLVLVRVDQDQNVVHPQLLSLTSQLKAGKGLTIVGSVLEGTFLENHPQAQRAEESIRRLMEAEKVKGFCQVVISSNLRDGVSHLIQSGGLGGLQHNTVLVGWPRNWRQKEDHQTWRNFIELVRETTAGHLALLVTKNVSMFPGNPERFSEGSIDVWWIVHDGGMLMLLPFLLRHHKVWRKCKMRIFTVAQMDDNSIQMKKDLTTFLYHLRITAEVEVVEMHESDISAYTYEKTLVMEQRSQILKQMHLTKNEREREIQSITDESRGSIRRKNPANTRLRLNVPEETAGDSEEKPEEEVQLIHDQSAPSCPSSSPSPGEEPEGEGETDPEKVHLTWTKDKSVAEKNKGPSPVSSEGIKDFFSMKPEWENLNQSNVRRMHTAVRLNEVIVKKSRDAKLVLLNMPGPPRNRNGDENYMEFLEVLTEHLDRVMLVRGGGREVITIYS
KCC2 secondary: confirmation of human KCC2 transport modulators; shares compounds with Cl transport mod; HEK293-KCC2, thallium flux, FluoZin2 fluorescence; hits give high values; normalised thallium flux (F/F0 slope) at 10 µM; actives 15% (n = 3,700);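 active = thallium flux slope above the same plate's solvent-only control mean plus 3 SD; inconclusive = the two replicate wells disagree; inactive = no significant difference from solvent-only control wells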
KCC2 bumet counter: thallium flux despite bumetanide block in KCC2 cells, secondary assay 3 | shares compounds with Cl transport mod | HEK293-KCC2 + bumetanide/ouabain, thallium flux FluoZin2; hits give high values | normalized thallium flux at 10 µM | actives 49% (n = 3,700) | AID 1714;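 active = thallium entry rate above the same plate's blocked-transporter control wells by more than 3 SD; inconclusive = the two repeat wells disagree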;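 note: raw slope of fluorescence over initial fluorescence between 10 and 20 s after thallium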
KCC2 secondary2: confirmation of human KCC2 transport modulators | shares compounds with Cl transport mod | HEK293-KCC2, thallium flux FluoZin2 fluorescence; actives lie on both sides; F/F0 rise rate, 10–20 s post-thallium | AID 1715 | actives 23% (n = 3,700) | normalized thallium flux at 10 µM;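 active = thallium flux slope more than 3 SD above or below the plate's solvent-only control mean, mostly below; inconclusive = the two repeat wells disagreed; inactive = no significant shift from solvent-only controls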;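 note: raw slope with 0.1% DMSO as baseline and bumetanide as block control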
HEK counter1: acts in parental HEK cells, KCC2 counter-screen. shares compounds with Cl transport mod. HEK293 parental cells, thallium flux FluoZin2, ouabain; baseline-ratio fluorescence slope, 10–20 s after thallium. thallium flux rate (normalised fluorescence) at 10 µM. actives 46% (n = 3,700). AID 1716;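 active = thallium flux rate significantly above the same plate's solvent-only control wells, beyond their mean plus 3 SD; inconclusive = the two replicate wells gave conflicting results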
KCC2 ouabain: KCC2 (human) modulation, ouabain retest; HEK293-KCC2, thallium flux FluoZin2 fluorescence; bidirectional: low = inhibitor, high = activator; raw Tl+ flux slope (below DMSO = inhibition, above = activation) at 10 µM; shares compounds with Cl transport mod; actives 48% (n = 3,700); AID 1717;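 active = thallium flux slope beyond 3 SD from same-plate DMSO control mean in most replicates, usually higher, sometimes lower; inconclusive = repeat tests gave conflicting results; inactive = no significant difference from controls in most replicates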;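 note: slope of initial-normalized fluorescence between seconds 10 and 20 after thallium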
HEK293 Tl flux2: counter-screen for KCC2 modulators: effect in parental HEK293 cells. thallium flux FluoZin-2 fluorescence slope. thallium flux slope at 10 µM. AID 1718. shares compounds with Cl transport mod. actives 33% (n = 3,700);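 active = thallium flux slope above the same plate's solvent-control mean plus 3 SD in both duplicate wells; inconclusive = duplicate wells that disagreed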;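 note: run without ouabain in cells lacking the KCC2 cotransporter; slope of fluorescence scaled to its starting value between 10 and 20 s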
* hit, by the source's call; ? = inconclusive; . = no result given. Most compounds without a hit are left out; they make up all but 5.1% or so of the library.

SMILES	RAM inhibit	S1P4 antagonist	ROMK primary	S1P3 antag	S1P4 agonist	Cl transport mod	KCC2 secondary	KCC2 bumet counter	KCC2 secondary2	HEK counter1	KCC2 ouabain	HEK293 Tl flux2
COc1ccc(Oc2c(-c3ccc(O)cc3O)n[nH]c2C)cc1	-1	4	.	-12	1	-0.66	.	.	.	.	.	.
NS(=O)(=O)c1ccc(NC(=O)/C=C/c2cn(-c3ccccc3)nc2-c2cccc(Cl)c2)cc1	3	-12	-0.58	-1	2	-0.052	.	.	.	.	.	.
CCCCCc1ccc(-c2nnc(N)s2)cc1	4	-7	-0.35	-2	1	.	.	.	.	.	.	.
CC(=O)Nc1cccc(OCC(=O)Nc2sccc2C(N)=O)c1	.	3	.	-12	0	-0.33	.	.	.	.	.	.
COc1ccc(NC(NC(=O)c2ccc(OC)cc2)C(Cl)(Cl)Cl)cc1 (stereo unspecified)	1	-14	.	.	0	.	.	.	.	.	.	.
O=C(O)c1cccc(Nc2nc(Nc3ccccc3)nc(N3CCCC3)n2)c1	4	3	.	-20	0	-3*	0.0084	0.0057	0.029	?	0.029*	?
CCSc1nc2c(sc3ccccc32)c(=O)n1C(C)C	7	-5	0.41	.	-4	24*	0.038*	0.12*	0.042*	0.055*	0.054*	0.021*
COc1ccc(S(=O)(=O)NC(CC(=O)NCCc2ccccc2)c2ccco2)cc1 (stereo unspecified)	1	-1	0.3	.	-4	.	0.0071	0.0061	0.034	0.0082	?	0.01
Cc1cc(C(=O)OCC(=O)Nc2cccc(S(=O)(=O)N(C)C)c2)c(C)o1	.	-5	.	1	1	-1.4	.	.	.	.	.	.
COc1cccc2sc(Nc3nc(-c4ccccn4)cs3)nc12	-1	24	0.47	34	-2	.	.	.	.	.	.	.
Oc1ccccc1/C=N/NC(=S)NC1CC2C=CC1C2 (stereo unspecified)	.	19	.	-7	1	18*	?	0.052*	0.034	0.025*	0.031	0.014*
CCCNc1nc(OCC(F)(F)F)nc(OCC(F)(F)F)n1	1	13	.	.	-1	-1.7	.	.	.	.	.	.
Cc1ccc(NC(=S)NNC(=O)c2nnn(-c3ccccc3)c2C)cc1	1	-4	-0.053	3	1	1.8	.	.	.	.	.	.
O=C(Cn1ncc2c1-c1ccccc1OC2)N1CCN(Cc2ccccc2)CC1	.	9	.	4	0	-0.52	.	.	.	.	.	.
CCNC(=S)N1CCN(c2ccc([N+](=O)[O-])cc2)CC1	0	-4	-0.57	.	0	1.9	.	.	.	.	.	.
O=c1nc(SCc2c(F)cccc2Cl)nc(-c2ccc(Cl)cc2)[nH]1	.	9	0.0077	-5	-1	-1.7	.	.	.	.	.	.
NCCCC[C@H]1CNC(=O)C(=O)N1CCC12CC3CC(CC(C3)C1)C2	.	.	.	.	.	-0.85	.	.	.	.	.	.
Cc1ccc(-c2csc(NC(=O)C3CC(=O)N(Cc4ccco4)C3)n2)cc1 (stereo unspecified)	3	-21	0.018	-3	1	-4.3	.	.	.	.	.	.
CCOC(=O)Cn1c(=S)[nH]c2c(oc3ccc(Cl)cc32)c1=O	7	-2	-0.068	.	-1	.	0.022*	0.041*	0.033	0.02*	0.04*	0.014*
Cn1c(SCC(=O)Nc2nc3c(s2)CCCC3)nnc1-c1ccccc1	4	-9	.	-12	0	-4.8*	0.0074	0.0054	0.023*	0.0082	0.018*	0.012
Cc1cccc(-n2cc(-c3ccc([N+](=O)[O-])cc3)[nH]c2=S)c1	2	-8	.	-2	-1	5.1*	?	0.017*	0.033	0.019*	0.028*	0.015*
c1ccc(OCc2nn3c(Cn4nnc5ccccc54)nnc3s2)cc1	2	-10	-1	-9	1	-2.6*	0.0072	0.0042	0.027	0.0075	0.015*	0.0099
Cn1c(CSCc2ccccc2)nnc1SCC(=O)Nc1nccs1	5	-18	-0.86	.	-1	6.2*	0.0058	0.004	0.028	0.0067	0.017	0.0093
CN1C(=O)/C(=C/C=C2\SCCN2C)N(C)C1=S	4	5	-0.79	2	1	1.1	.	.	.	.	.	.
O=C(Nc1ccccc1)c1ccc(S(=O)(=O)N2CCCCC2)cc1	2	0	.	4	1	1.2	.	.	.	.	.	.
SMILES	RAM inhibit	S1P4 antagonist	ROMK primary	S1P3 antag	S1P4 agonist	Cl transport mod	KCC2 secondary	KCC2 bumet counter	KCC2 secondary2	HEK counter1	KCC2 ouabain	HEK293 Tl flux2
CCCCc1n[nH]c(=S)n1Cc1ccc(Cl)cc1	1	-18	-0.49	-10	1	4.2*	0.0088	0.017*	0.034	0.0094*	0.022	0.011
COCCNS(=O)(=O)c1ccc(-c2ccc(Cl)cc2)cc1	2	-1	-0.91	8	0	-2.8*	0.0072	0.0053	0.026*	0.008	?	0.012
CCCC(=O)Nc1c(-c2ccccc2)c(=O)c(C)nn1-c1ccc(C)cc1	.	10	.	9	-1	0.83	.	.	.	.	.	.
Cc1[nH]n(C(N)=S)c(=O)c1N=Nc1cc(-c2ccc(Br)cc2)[nH]n1	6	5	0.95	-24	0	-6.9*	0.008	0.0049	0.032	0.0056*	0.011*	0.011
COc1cccc(Nc2n[nH]c(=S)s2)c1	-1	-16	.	-10	0	-6.8*	0.0062	0.0044	0.021*	0.0068	0.011*	0.0093
O=c1c(O)c(-c2ccc3c(c2)OCO3)oc2ccccc12	1	-8	2.3	-29	3	.	0.032*	0.17*	0.052*	0.1*	0.1*	0.05*
Cn1c(C(=O)N2CCc3ccccc3C2)cc2c(=O)n3ccccc3nc21	-1	5	-1.2	22	2	.	0.0051	0.0063*	0.027	0.0073	0.015*	0.011
CCOCCCNC(=O)c1ccc2c(c1)OCO2	1	3	.	-21	-1	-1.1	.	.	.	.	.	.
O=C(Cc1ccccc1)NNC(=S)Nc1ccccc1	1	-14	-1.1	-9	1	1	.	.	.	.	.	.
S=c1[nH]nc(COc2ccccc2)n1/N=C/C=C/c1ccco1	.	9	0.51	-14	-2	16*	0.0072	0.05*	0.027	0.012*	0.028*	?
